Measurements from ChEMBL document CHEMBL4513216, “Probing the Open Global Health Chemical Diversity Library for Multistage-Active Starting Points for Next-Generation Antimalarials” (ACS Infect Dis, 2020).
In all, about 69,000 compounds went through this assay and about 8,600 (12%) showed an effect of 50% or more. Shown is part of a subset that was picked to be rich in strong results.

Test system: Plasmodium berghei
Experiment: Screen against P. berghei liver stage (PbLuc), transformed with Luciferase, at 10uM
Assay type: functional, HepG2
Conditions: tested at 10 uM

Compound | INHIBITION [%]
O=C(Cn1cccn1)N1CCC(Oc2ccc(C(F)(F)F)cn2)CC1 | 40
Cc1ccc2c(n1)N(Cc1cccnc1)CCN(Cc1cnn(C)c1)C2 | 30.5
CC(C)CNC(=O)[C@H]1CCS(=O)(=O)[C@@H]2CN(Cc3cccc(Cl)c3)C[C@H]12 | 36.8
COCc1cc(N2CCOC(c3ccc(Cl)cc3)C2)ncn1 (centres undefined) | 8.64
COc1ccc2nc(NC(=O)c3c(C(=O)O)cnn3C)sc2c1 | 28.7
C1CCC(c2nnc3sc(C4CCOC4)nn23)C1 (centres undefined) | 16.7
CNS(=O)(=O)Cc1cccc(CNc2ccc(Cl)cn2)c1 | 45.2
O=C(C1CCCCC1)N1CCCC([C@@H]2C[C@H](C(F)F)n3ncnc3N2)C1 (some centres undefined) | 25.26
Cc1cc(CN(C)C(=O)CC(C)C)no1 | -7.93
CC(C)c1cc(NC(=O)Cn2ccc(=O)c3ccccc32)[nH]n1 | 6.72
CN(Cc1ccc([S+](C)[O-])cc1)c1cncc(Br)c1 (centres undefined) | 58.4
O=C(O)c1cc(S(=O)(=O)Nc2cccc(F)c2F)cc2c1OCCO2 | 22.3
c1cc(CN2CCCn3cnc(COCC4CC4)c3C2)co1 | 35.7
COc1c(CNCc2ccc(S(C)(=O)=O)cc2)c(C)nn1C | -31.8
O=C1CCCCN1CCCNCc1cnc(C2CCC2)s1 | 3.87
O=C(O)[C@]12CCCN(Cc3ccco3)C[C@H]1CN(c1ncccn1)C2 | 42.6
CCCc1nc(NCCCn2cccn2)c2c(n1)c(C)nn2CC | 27.5
COc1cccc(OCC2CCCN(c3cc(C(N)=O)ccn3)C2)c1 (centres undefined) | 40.7
Cn1cccc1C(=O)N1CCO[C@@H]2CN(Cc3nccs3)C[C@@H]2C1 | -28.5
CC(=O)NCC[C@H]1CC(C)(C)Oc2ccccc21 | 18.9
Cc1cnc(C(=O)N2CCCN(Cc3cnn(C(C)C)c3)CC2)cn1 | 9.06
N#Cc1nccnc1N1CCC(COCc2ccccc2)C1 (centres undefined) | 20.8
CCOCc1ccc(NC(=O)N2CCOC3(CCC3)C2)cc1 | -1.32
CCNC(=O)N1CC2=CC(C)(C)COc3ccc(OC)c(c32)C1 | 22.2
CCN(CC)CCNC(=O)CCc1c(C)nn(-c2cccc(Cl)c2)c1C | 48
CCS(=O)(=O)N1C[C@@H](O)[C@H](N(C)Cc2ccc(F)cc2)C1 | 11.94

Compound | INHIBITION [%]
CCN(CC)c1ncc(CNC2CCc3nc(C)nn3C2)s1 (centres undefined) | 4.22
O=C(Nc1cccnc1)[C@H]1CO[C@H]2CCN(c3ncc(F)cn3)C[C@H]2C1 | 25.4
O=C(C[C@@H]1COC[C@H]2CN(C3CCCC3)C[C@@H]12)NCc1cccnc1 | 20.6
CCc1n[nH]c(C2CN(C(=O)c3cc(C(N)=O)cs3)CCO2)n1 (centres undefined) | -15.5
COCCN1CCO[C@H]2CN(Cc3cc[nH]n3)C[C@H]21 | 40.3
CCN(CC)Cc1cn2c(n1)CN(C(=O)c1cc(C)on1)CC2 | 38.1
CCc1cccc(N2CCC(NC(=O)c3cc[nH]n3)CC2)c1 | 77.3
COCCNC(=O)Cn1c(-c2cccc(Cl)c2)nc(C)c(CCO)c1=O | 18.2
CS(=O)(=O)N[C@@H]1CN(Cc2ccccc2)C[C@@H]2CCCO[C@@H]21 | -57.7
Cc1ncsc1C(=O)NCCNC(=O)OC(C)(C)C | -7.93
Cc1nc(CN2CCCn3cnc(COC(C)C)c3C2)cs1 | 66
COc1cc(C(=O)NC(CC(=O)O)c2cccs2)cc(OC)c1C (centres undefined) | 5.03
CC(=O)N1CCCC(Cc2cncc(Br)c2)C1 (centres undefined) | 44.1
COCCN1CCO[C@@H]2CN(C(=O)Cc3ccccc3)CC[C@@H]2C1 | 18.5
CCCNS(=O)(=O)c1cnccc1N1CCN(C(C)C)CC1 | -15.5
CCc1noc(CCC(=O)N[C@@H]2CC[C@@H](n3ccnc3)[C@@H]2O)n1 | 8.72
CCN1CCN(CCNc2nc3ccc(C)cc3c(=O)n2C)CC1 | 71.7
Cc1nsc(C(=O)NCCCc2ccccc2)n1 | 58.1
COCCN1CCN(S(C)(=O)=O)Cc2cccnc21 | -0.284
Cc1noc(C)c1CC(=O)NCC(CC(C)C)N1CCOCC1 (centres undefined) | 62.8
CCc1ccccc1NC(=O)c1cnn(C)c1C | 21.5
Cc1cc(N2CCC(c3ncc[nH]3)CC2)c2ccccc2n1 | 41.6
CCC(CC)c1cc(CNC(=O)N2CCC(CO)CC2)on1 | 40.4
Cn1cncc1CN1CCC2(CCCN2c2ncccn2)CC1 | 16.9
O=C1N(c2ccsc2)CCC12CCCN(c1ccccn1)C2 (centres undefined) | 42.1
Cc1ccc(CN2CCN(Cc3ccncc3)[C@@H]3CS(=O)(=O)C[C@@H]32)cc1 | 36.7

Compound | INHIBITION [%]
NC(=O)c1cccc(CS(=O)(=O)CC(O)Cn2cccn2)c1 (centres undefined) | 4.41
CC1=Nc2c(c(=O)[nH]n2C(C)C)C(c2ccc3ncccc3c2)S1 (centres undefined) | 80
COc1ccc(OCCN2CCC(c3ccnn3CCO)CC2)cc1 | 11.4
CCC(=O)NCC(c1ccc(SC)cc1)N1CCc2sccc2C1 (centres undefined) | 28.3
Cc1ncc(CN2CCCN(Cc3noc(C4CC4)n3)CC2)s1 | -36.1
Cn1cc(-c2ncc3c(c2C(=O)O)CCN(CC2CCOC2)C3)cn1 (centres undefined) | 17.7
Cc1nn(C)c(N(C)C)c1CNC1CCCCNC1=O (centres undefined) | 5.42
O=S(=O)(C1CC1)N1CCCn2cnc(COc3cccnc3)c2C1 | -4.26
Cn1cc(C(=O)NCC2CCN(C(=O)NC3CC3)CC2)cn1 | -16
Cc1ccc2nc(C3CCCN(CC(C)C)C3)nc(O)c2c1 (centres undefined) | 13.5
COC(=O)NCC(=O)N1CCCC1c1nc(-c2ccccc2F)c[nH]1 (centres undefined) | 60.3
CC(C)c1noc(C2CC(=O)N(CCN(C)C)C2)n1 (centres undefined) | 16.5
CC(NC(=O)c1cc2n(n1)CCCN(C(C)C)C2)c1cn2ccsc2n1 (centres undefined) | -59.5
O=S1(=O)CCC(CNS(=O)(=O)N2CCc3ccccc3C2)C1 (centres undefined) | 52.2
CCN1C(=O)C[C@@H]2[C@@H]1CCN2S(=O)(=O)Cc1ccc(C)cc1 | -17.1
CC(C)C(C(=O)N1CCCN(Cc2cscn2)CC1)n1cncn1 (centres undefined) | -22.9
COC(=O)C1CCN(C(=O)c2nnc3ccc(Cl)cc3n2)CC1 | 52.4
O=C(CCn1cc(Cl)cn1)N1C[C@H]2CC[C@@H](C1)N(Cc1ccccn1)C2 | -29.1
CCc1nc(CN2CCN(c3ncnc4cc(F)ccc34)CC2)no1 | 91.8
Cc1cccc(-c2noc(Cn3nc(C(N)=O)ccc3=O)n2)c1 | 56
COc1ccc2c(C)c(C(=O)NC3CCCOC3)oc2c1 (centres undefined) | 60.9
COc1ccsc1C(=O)N1CCCC(n2nc(C)cc2C)C1 (centres undefined) | -5.25
CN1CCN(CCCNC(=O)c2nc3ccccc3c(=O)[nH]2)CC1 | 24.2
CCC(C(=O)Nc1ccc(-c2nc(C)n[nH]2)cc1)N1CCCC1=O (centres undefined) | 59.1
Cc1cc(NC(=O)C(C)Nc2cccc(COCc3ccco3)c2)no1 (centres undefined) | 11.1
Cc1cc(NC(N)=O)ccc1C(=O)N(C)C | 61

Compound | INHIBITION [%]
CCOCCN1CCC(c2cncc(C)n2)CC1 | 10.155
Cc1cccc(S(=O)(=O)N2C[C@@H]3C[C@@H](c4nc(C)no4)O[C@@H]3C2)c1 | 49.4
Cc1cccc(C2(O)CCN(Cc3ccccc3N3CCCC3)CC2)c1 | 61
O=C1CCC2(CCC(NCc3ccsc3)CC2)N1Cc1ccccc1 (centres undefined) | 29.7
Cc1noc(C)c1CCC(=O)Nc1ccn(C)n1 | 71.2
CC(C)(C)c1cnc(CN2CCC(CO)CC2)o1 | 39.7
CC(=O)Nc1nccn1Cc1ccccc1Cl | 50.5
CC(C)N(C)CC(=O)Nc1nccn1Cc1ccccc1Cl | -11.9
Cc1cc(NCc2cccc(C#N)c2)ccc1Br | 44.3
COCc1cc(O)nc(C2CCCN(Cc3cccc(Cl)c3Cl)C2)n1 (centres undefined) | 17.4
CCCC(NC(=O)c1ccc(C)cc1C)c1nnn[nH]1 (centres undefined) | 43.1
Cc1csc(N2CCCN(c3cc(C)nc(C)c3C#N)CC2)n1 | 91.9
Cc1cnccc1NCCNC(=O)[C@H]1CNC[C@H](C(=O)N2CCCC2)C1 | 15.9
Cc1cc(NCCC(=O)NC(C)C)nc(-c2ccncc2)n1 | -2.43
COc1cccc(OCC2CCCN(C(=O)CCCn3cccn3)C2)c1 (centres undefined) | 16.9
CC(C)(C)CC(=O)NCC(=O)Nc1ccn(Cc2ccncc2)n1 | -12.4
CNC(=O)[C@H]1C[C@@H]2CN(S(=O)(=O)Cc3ccccc3)C[C@@H]2N1C | -15.7
Cc1ccc(C(=O)N2C[C@H](NS(C)(=O)=O)[C@@H](C(C)C)C2)cc1F | 14.3
COc1cc(-c2nccn2C(C)CCn2cccn2)cc2c1OCO2 (centres undefined) | 51.3
Cn1cccc1CCC(=O)N1CCC2(CC1)c1ccccc1CC2O (centres undefined) | 60.1
COc1cc(C)nc(N2CCN(C(=O)COC3CCCC3)CC2)n1 | 26.36
O=C(c1cc(-n2cccn2)ccn1)N1CCOc2ccc(F)cc21 | 23.3
CN(C)C(=O)COCc1nnc2n1CCN(Cc1ccsc1)C2 | 39.4
O=C(O)c1cc(S(=O)(=O)Nc2cccc3c2OCCO3)c(Cl)cc1F | 81.7
Cc1cnn(CC2CCCCN2C(=O)Cc2cccc(F)c2)c1 (centres undefined) | 35.9
c1cc(CC2CCCNC2)nc(NCCc2cnccn2)c1 (centres undefined) | 32.3
